Reference: PubChem BioAssay (EPA / NIEHS)
Records with an inconclusive call do not appear. Active and inactive are the calls of the source. The calls were made as follows, unless noted: active = hit-call score of the fitted dose curve at least 0.9, where 1 is the maximum; inconclusive = response in the unintended direction; inactive = score below 0.9.

Legend:
DIO3 (gene 1735) = assay: CCTE_GLTED_hDIO3: CCTE's human Deiodinase 3 (DIO3) Inhibition Assay, Great Lakes Toxicology and Ecology Division (GLTED) Lab (AID 2284055);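 also: potency is for inhibition seen as loss of released iodide signal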
How it was run: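 Human type 3 deiodinase, expressed via adenovirus system, was exposed to test chemicals for 3 hours in a cell-free format. Released iodide was then determined spectrophotometrically by Sandell-Kolthoff; plates ran in triplicate.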

[1] = CCTE_Shafer_MEA_acute_LDH: CCTE's Lactate Dehydrogenase Assay for Cytotoxicity in the Neural Acute Assay, Shafer Lab (AID 2284086);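 also: active means LDH release rises above DMSO vehicle level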
How it was run: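 Medium collected from MEA wells of primary rat cortical cultures (DIV 13 or 15) immediately after 40 min chemical exposure is assayed spectrophotometrically for lactate dehydrogenase activity. Endpoint fitted in positive direction versus DMSO.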

[2] = CCTE_Shafer_MEA_acute_AB: CCTE's Alamar Blue Assay for Cytotoxicity in the Neural Acute Assay, Shafer Lab (AID 2284069);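 also: active compounds lower the viability signal compared with DMSO wells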
How it was run: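 Primary rat cortical neurons on MEA plates, exposed acutely after baseline recording on day 13 or 15 post-plating. Viability by CellTiter Blue resazurin reduction (1:6 reagent dilution), fluorescence 544/590 nm; loss of signal versus DMSO.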

[3] = UKN5_HCS_SBAD2_cell_viability: Viability Assessment in the University of Konstanz (UKN) Leist Lab Neurite Outgrowth Assay in human iPSC-derived immature Dorsal Root Ganglia Neurons (UKN5) (AID 2284056; active = hit-call score of the fitted dose curve at least 0.9, where 1 is the maximum; inactive = score below 0.9)
How it was run: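 iPSC-derived immature peripheral neurons (SBAD2) seeded on Matrigel with CHIR99021, SU5402 and DAPT, dosed 1 h later for 24 h. Viability from Hoechst H-33342 and calcein-AM live staining, high-content imaging; bidirectional fit versus DMSO.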

[4] = CCTE_Shafer_MEA_dev_LDH: CCTE's Lactate Dehydrogenase Assay for Cytotoxicity in the Neural Network Formation Assay, Shafer Lab (AID 2284068);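 also: exposure for twelve days from plating with re-dosing on DIV 5 and 9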
How it was run: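 Primary rat cortical neurons were plated on PEI/laminin MEA plates and exposed from day 0 for twelve days, with compound renewed at DIV 5 and 9. Cytotoxicity was determined by spectrophotometric LDH assay relative to DMSO.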

[5] = UKN5_HCS_SBAD2_neurite_outgrowth: University of Konstanz (UKN) Leist Lab Neurite Outgrowth Assay in human iPSC-derived immature Dorsal Root Ganglia Neurons (UKN5) (AID 2284070; active = hit-call score of the fitted dose curve at least 0.9, where 1 is the maximum; inactive = score below 0.9); details: actives raise or lower the signal
How it was run: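 Thaw, seed on Matrigel (100.000 cells/cm2), dose 1 h later; at 23 h live-stain with H-33342 and calcein-AM for 60 min; image at 24 h. Neurite area fitted bidirectionally vs DMSO.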

[6] = CCTE_Shafer_MEA_dev_mutual_information_norm: CCTE's Neural Network Formation Assay for Mutual Information Normalization, Shafer Lab (AID 2284091; active = hit-call score of the fitted dose curve at least 0.9, where 1 is the maximum; inactive = score below 0.9)
How it was run: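 Neurons from rat cortex were seeded at 1.5 x 10^5 cells/well onto PEI-coated MEAs in a laminin drop, then exposed to compound from day 0 for twelve days. Network recordings on four days gave mutual information, summarised by AUC relative to DMSO.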

[7] = CCTE_Shafer_MEA_dev_correlation_coefficient_mean: CCTE's Neural Network Formation Assay for Mean Correlation Coefficient, Shafer Lab (AID 2284093; active = hit-call score of the fitted dose curve at least 0.9, where 1 is the maximum; inactive = score below 0.9)
How it was run: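 Spontaneous activity recorded on days 5, 7, 9 and 12 post-plating; pairwise spike correlations are averaged across active electrodes and collapsed to an area-under-curve. Rat cortical cultures are dosed from plating through 12 days, with compound renewed at media changes.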

[8] = UKN2_HCS_IMR90_neural_migration: University of Konstanz (UKN) Leist Lab Neural Crest Cell Migration Assay in human induced IMR90 Pluripotent Stem Cells (UKN2) (AID 2284204; active = hit-call score of the fitted dose curve at least 0.9, where 1 is the maximum; inactive = score below 0.9); details: actives raise or lower the signal
How it was run: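 Stopper-exclusion migration (cMINC), human iPSC-derived neural crest cells; N2-S + EGF/FGF; compound added 24 h post-stopper removal, 24 h exposure. Readout: calcein-AM/Hoechst 30 min, HCS fluorescence imaging; bidirectional fitting, DMSO baseline.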

CCCCCCC(C=O)=Cc1ccccc1
AC50 (DIO3 (gene 1735)): 3.29 µM (active)

Cc1ccc(C(C)(C)C)c(O)c1
outcome [1]: inactive

CCCC(=O)O
outcome [2]: inactive
outcome [1]: inactive

Nc1nc(=S)c2[nH]cnc2[nH]1
outcome [2]: inactive
outcome [1]: inactive

CCc1cc(C2=C(C(=O)O)N(c3ccccc3C(F)(F)F)S(=O)(=O)c3ccccc32)cc2c1OCO2
outcome [2]: inactive
outcome [1]: inactive

c1ccc2occc2c1
outcome [2]: inactive
outcome [1]: inactive

CCCCC(CC)COP(=O)(OCC(CC)CCCC)OCC(CC)CCCC (stereo not drawn)
outcome [1]: inactive

S=c1[nH]c2ccccc2s1
AC50 (DIO3 (gene 1735)): 73.2 µM (active)

Oc1ccc(O)cc1
outcome [2]: inactive
outcome [1]: inactive

O=C1NC(=O)C(c2ccccc2)(c2ccccc2)N1
outcome [3]: inactive
outcome [4]: inactive
outcome [5]: inactive
outcome [6]: inactive
outcome [7]: inactive
outcome [8]: inactive

CCCCCCCCCCCCCCOS(=O)(=O)O
AC50 (DIO3 (gene 1735)): 18.5 µM (active)

Cc1cc(Cc2ccc(N)c(C)c2)ccc1N
outcome [2]: inactive
outcome [1]: inactive

CSc1ccc(Oc2ccc(S(N)(=O)=O)cc2CN(C)C)cc1C
outcome [2]: inactive

OCC(CO)n1cnc(-c2ccc(F)cc2)c1-c1ccnc(Oc2ccccc2)n1
outcome [1]: inactive

Cc1ccc(-c2cc(C(F)(F)F)nn2-c2ccc(S(N)(=O)=O)cc2)cc1
AC50 (DIO3 (gene 1735)): 172 µM (active)

Cc1c(C)c2c(c(C)c1O)CCC(C)(COc1ccc(CC3SC(=O)NC3=O)cc1)O2 (stereo not drawn)
AC50 (DIO3 (gene 1735)): 95.1 µM (active)
outcome [2]: inactive

CCN(CC)CCOc1ccc(C(=C(Cl)c2ccccc2)c2ccccc2)cc1
outcome [2]: inactive
outcome [1]: inactive

O=C(N[C@@H](c1ccccc1)[C@@H]1CCCCN1)c1cccc(C(F)(F)F)c1Cl
outcome [2]: inactive
outcome [1]: inactive

O=C(Oc1ccccc1)c1cccc(C(=O)Oc2ccccc2)c1
AC50 (DIO3 (gene 1735)): 64.5 µM (active)
